Data: PubChem BioAssay AID1159580 (chemical genetic matrix, 2015)
About 2,000 (36%) of roughly 5,500 compounds were called active. Inconclusive results (about 18%) are left out. Cut-off read from the data, not from the text of the source: active = normalized growth mostly below about 0.91 (no sharp cut-off); inconclusive = no clear call, values can overlap the other calls; inactive = mostly above about 0.92. The list shows a part of the results.

Assay: chemical genetic growth profiling, strain panel (AID 1159580);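 note: tested at 20 µM; growth read once vehicle control cultures reached saturation at 30 °C; 1 = growth at the plate median or of vehicle wells; lower values mean less growth of the strain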
Conditions: growth OD

Measured: normalized growth

CC(=O)Nc1c(I)cc(I)c(C(=O)O)c1I
inactive: S. cerevisiae deletion strains, locus YJR075W, strain HOC1, active compounds read low 1 | S. cerevisiae deletion strains, locus YKL009W, strain mrt4, active compounds read low 0.978 | S. cerevisiae deletion strains, locus YKL068W, active compounds read low 0.986 | S. cerevisiae deletion strains, locus YKL085W, strain MDH1 (second series), active compounds read low 1.01 | S. cerevisiae deletion strains, locus YKL085W, strain MDH1, active compounds read low 1.01 | S. cerevisiae deletion strains, locus YKL160W, strain elf1, active compounds read low 0.985 | S. cerevisiae deletion strains, locus YKL190W, strain CNB1, active compounds read low 1.02 | S. cerevisiae deletion strains, locus YKR001C, strain vps1, active compounds read low 0.986 | S. cerevisiae deletion strains, locus YKR026C, strain gcn3, active compounds read low 0.975 | S. cerevisiae deletion strains, locus YKR091W, strain srl3, active compounds read low 0.981 | S. cerevisiae deletion strains, locus YLL001W, strain dnm1, active compounds read low 0.953 | S. cerevisiae deletion strains, locus YLL026W, active compounds read low 0.985 | S. cerevisiae deletion strains, locus YLL041C, strain sdh2, active compounds read low 0.972 | S. cerevisiae deletion strains, locus YLR027C, strain aat2, active compounds read low 0.981 | S. cerevisiae deletion strains, locus YLR039C, strain RIC1, active compounds read low 1.01 | S. cerevisiae deletion strains, locus YLR058C, strain SHM2, active compounds read low 0.994 | S. cerevisiae deletion strains, locus YLR102C, strain apc9, active compounds read low 0.991 | S. cerevisiae deletion strains, locus YLR113W, strain HOG1, active compounds read low 1 | S. cerevisiae deletion strains, locus YLR221C, strain rsa3, active compounds read low 1.01 | S. cerevisiae deletion strains, locus YLR258W, strain gsy2, active compounds read low 0.976 | S. cerevisiae deletion strains, locus YLR262C, strain YPT6 (second series), active compounds read low 0.971 | S. cerevisiae deletion strains, locus YLR262C, strain YPT6, active compounds read low 0.954 | S. cerevisiae deletion strains, locus YLR268W, strain sec22, active compounds read low 0.996 | S. cerevisiae deletion strains, locus YLR320W, strain mms22, active compounds read low 0.99 | S. cerevisiae deletion strains, locus YLR330W, strain CHS5, active compounds read low 0.998 | S. cerevisiae deletion strains, locus YLR342W, strain FKS1 (second series), active compounds read low 1.04 | S. cerevisiae deletion strains, locus YLR342W, strain FKS1, active compounds read low 0.978 | S. cerevisiae deletion strains, locus YLR357W, strain rsc2, active compounds read low 1 | S. cerevisiae deletion strains, locus YLR370C, strain arc18, active compounds read low 0.989 | S. cerevisiae deletion strains, locus YLR371W, strain rom2, active compounds read low 0.993 | S. cerevisiae deletion strains, locus YLR384C, strain iki3, active compounds read low 0.98 | S. cerevisiae deletion strains, locus YLR418C, strain cdc73, active compounds read low 0.99 | S. cerevisiae deletion strains, locus YML016C, strain PPZ1, active compounds read low 0.993 | S. cerevisiae deletion strains, locus YML032C, strain rad52, active compounds read low 0.987 | S. cerevisiae deletion strains, locus YML120C, strain ndi1, active compounds read low 0.981 | S. cerevisiae deletion strains, locus YML124C, strain tub3, active compounds read low 0.988 | S. cerevisiae deletion strains, locus YMR058W, strain fet3, active compounds read low 0.989 | S. cerevisiae deletion strains, locus YMR078C, strain ctf18, active compounds read low 0.988 | S. cerevisiae deletion strains, locus YMR125W, strain sto1, active compounds read low 0.96 | S. cerevisiae deletion strains, locus YMR129W, active compounds read low 0.96 | S. cerevisiae deletion strains, locus YMR205C, strain PFK2, active compounds read low 0.977 | S. cerevisiae deletion strains, locus YMR223W, strain ubp8, active compounds read low 0.972 | S. cerevisiae deletion strains, locus YMR231W, strain pep5, active compounds read low 0.982 | S. cerevisiae deletion strains, locus YMR263W, strain SAP30, active compounds read low 1.01 | S. cerevisiae deletion strains, locus YMR307W, strain GAS1, active compounds read low 1.07 | S. cerevisiae deletion strains, locus YNL067W, strain RPL9B, active compounds read low 1 | S. cerevisiae deletion strains, locus YNL071W, strain lat1, active compounds read low 0.987 | S. cerevisiae deletion strains, locus YNL128W, strain TEP1, active compounds read low 1.01 | S. cerevisiae deletion strains, locus YNL153C, strain GIM3, active compounds read low 0.993 | S. cerevisiae deletion strains, locus YNL183C, strain NPR1, active compounds read low 0.968 | S. cerevisiae deletion strains, locus YNL209W, strain ssb2, active compounds read low 0.99 | S. cerevisiae deletion strains, locus YNL233W, strain BNI4, active compounds read low 0.998 | S. cerevisiae deletion strains, locus YNL248C, strain rpa49, active compounds read low 0.992 | S. cerevisiae deletion strains, locus YNL250W, strain rad50, active compounds read low 0.986 | S. cerevisiae deletion strains, locus YNL271C, strain bni1, active compounds read low 0.989 | S. cerevisiae deletion strains, locus YNL298W, strain CLA4, active compounds read low 0.986 | S. cerevisiae deletion strains, locus YNL307C, strain MCK1, active compounds read low 0.987 | S. cerevisiae deletion strains, locus YNL322C, strain KRE1 (second series), active compounds read low 0.971 | S. cerevisiae deletion strains, locus YNL322C, strain KRE1, active compounds read low 1 | S. cerevisiae deletion strains, locus YNR049C, strain mso1, active compounds read low 0.993 | S. cerevisiae deletion strains, locus YNR052C, strain pop2, active compounds read low 0.999 | S. cerevisiae deletion strains, locus YOL006C, strain TOP1, active compounds read low 1.02 | S. cerevisiae deletion strains, locus YOL012C, strain htz1 0.771 | S. cerevisiae deletion strains, locus YOL147C, strain pex11, active compounds read low 0.992 | S. cerevisiae deletion strains, locus YOR001W, strain rrp6, active compounds read low 0.976 | S. cerevisiae deletion strains, locus YOR061W, strain CKA2, active compounds read low 1 | S. cerevisiae deletion strains, locus YOR069W, strain VPS5, active compounds read low 0.988 | S. cerevisiae deletion strains, locus YOR070C, strain gyp1, active compounds read low 0.988 | S. cerevisiae deletion strains, locus YOR080W, strain dia2, active compounds read low 0.975 | S. cerevisiae deletion strains, locus YOR083W, strain WHI5, active compounds read low 0.984 | S. cerevisiae deletion strains, locus YOR106W, strain vam3, active compounds read low 0.964 | S. cerevisiae deletion strains, locus YOR136W, strain idh2, active compounds read low 0.987 | S. cerevisiae deletion strains, locus YOR144C, strain elg1, active compounds read low 0.995 | S. cerevisiae deletion strains, locus YOR184W, strain ser1, active compounds read low 0.969 | S. cerevisiae deletion strains, locus YOR231W, strain MKK1, active compounds read low 1.02 | S. cerevisiae deletion strains, locus YOR265W, strain rbl2, active compounds read low 0.98 | S. cerevisiae deletion strains, locus YOR270C, strain vph1, active compounds read low 0.951 | S. cerevisiae deletion strains, locus YOR290C, strain snf2, active compounds read low 1 | S. cerevisiae deletion strains, locus YOR316C, strain cot1, active compounds read low 0.991 | S. cerevisiae deletion strains, locus YPL051W, strain arl3, active compounds read low 0.981 | S. cerevisiae deletion strains, locus YPL055C, strain LGE1, active compounds read low 1.05 | S. cerevisiae deletion strains, locus YPL078C, strain atp4, active compounds read low 0.961 | S. cerevisiae deletion strains, locus YPL106C, strain sse1, active compounds read low 0.981 | S. cerevisiae deletion strains, locus YPL240C, strain hsp82, active compounds read low 0.972 | S. cerevisiae deletion strains, locus YPL241C, strain CIN2, active compounds read low 1.01 | S. cerevisiae deletion strains, locus YPL256C, strain CLN2, active compounds read low 1.02 | S. cerevisiae deletion strains, locus YPR119W, strain clb2, active compounds read low 0.986 | S. cerevisiae deletion strains, locus YPR141C, strain kar3, active compounds read low 0.981 | S. cerevisiae deletion strains, locus YPR163C, strain tif3, active compounds read low 0.997 | S. cerevisiae deletion strains, locus YPR167C, strain met16, active compounds read low 0.983 | S. cerevisiae deletion strains, strain wtn01, active compounds read low 0.986 | S. cerevisiae strains, strain wild type, active compounds read low 1.05
